For 21 compounds, Potency, activity change, negative = inhibition and activity change, negative = cytotoxicity results are on record in PubChem BioAssay (NCATS).

Each structure is given as a SMILES string. Records with an inconclusive call do not appear. Values without a mark were called inactive. Active and inactive are the calls of the source. The call rests on the fitted dose curve; in most records, active means well fitted curve in the direction sought with a large enough effect; inconclusive means small, poorly fitted or top-dose-only effect, or another doubt; inactive means no such curve, though single readings can be large; an effect the other way counts as inactive or inconclusive.

In one test the test system is CASKI. Kind of test: Primary qHTS to identify gynecologic anti-cancer compounds using libraries of approved drugs and bioactive compounds (AID 1345084). Further: nearly all actives have a fitted effect of over 55% in size. To be noted: Gynecologic cancer cell panel viability, ATPlite luminescence, 48 h; series mostly up to 57.5 µM. In outline:
(§1)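 Luminescence from the ATPlite ATP-monitoring reagent indicates viable cell number; lower signal means cytotoxicity. Cells received compound 16 h after seeding and were exposed for 48 h across five concentrations.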

The next test relates to Es-2. Described as above. To be noted: Gynecologic cancer cell panel viability, ATPlite luminescence, 48 h; series mostly up to 57.5 µM. In outline: as §1
The subject of another test is HeLa. The test is described as above. To be noted: Gynecologic cancer cell panel viability, ATPlite luminescence, 48 h; series mostly up to 57.5 µM. In outline:
as §1

The next test concerns Hek293T. Described as above. As to conditions: Gynecologic cancer cell panel viability, ATPlite luminescence, 48 h, control line for the selectivity index; series mostly up to 57.5 µM. In outline: as §1
The next test deals with JEG-3. Described as above. To be noted: Gynecologic cancer cell panel viability, ATPlite luminescence, 48 h; series mostly up to 57.5 µM. In outline: as §1
On the technique in general: Cellular ATP, detected with luciferase, serves as a proxy for viable cell number.

The subject of the next test is OV90. The description is as above. To be noted: Gynecologic cancer cell panel viability, ATPlite luminescence, 48 h; series mostly up to 57.5 µM. Put shortly:
as §1

In another test the test system is Tov112D. Described as above. As to conditions: Gynecologic cancer cell panel viability, ATPlite luminescence, 48 h; series mostly up to 57.5 µM. In outline: as §1
A further test concerns PA-1. The description is as above. As to conditions: Gynecologic cancer cell panel viability, ATPlite luminescence, 48 h; series mostly up to 57.5 µM. In outline: as §1
Another test deals with Tov-21-G. The test is described as above. As to conditions: Gynecologic cancer cell panel viability, ATPlite luminescence, 48 h; series mostly up to 57.5 µM. Put shortly: as §1
Test [1] can be described thus: qHTS assay to identify inhibitors of the type 1 interferon - major histocompatibility complex class I in skeletal muscle: Counter screen cell viability and HiBit confirmation (AID 1347412). On all read-outs here: nearly all actives have a fitted effect of over 60% in size. To be noted: iHSKM muscle cells + IFN-b, HiBiT or CellTiter-Glo, 24 h; for activity change, negative = inhibition: at 45.9 µM (top of the series). Put shortly: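 HLA-B*08:01–HiBiT knock-in immortalized human myoblasts (C25cl48) stimulated with 4.0 ng/ml human IFN-beta and dosed with compound in a 12-point 1:3 titration (top final 46 uM). After 24 hrs at 37 C, HiBiT lytic luminescence or CellTiter Glo ATP read out.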
A general note: qHTS replaces the single test concentration by a dilution series.

A further test concerns SKOV3. As to the kind of experiment: Primary qHTS to identify gynecologic anti-cancer compounds using libraries of approved drugs and bioactive compounds (AID 1345084). Further: nearly all actives have a fitted effect of over 55% in size. To be noted: Gynecologic cancer cell panel viability, ATPlite luminescence, 48 h; series mostly up to 57.5 µM. In outline: as §1
On the % scale 0 is the no-effect control and ±100 the full control effect; potency means the concentration at half of the fitted maximal effect.

Consider `CC(C)[C@@](C)(O)[C@@H]1CN(c2nc(-c3[nH]nc4ncccc34)c(F)cc2Cl)CCN1`, for which the Potency entry with CASKI, with Es-2, with HeLa, in the test with Hek293T, in the test with OV90 and in the test with Tov112D was “inactive” in each case. The Potency in the test with JEG-3 is 25.1 µM (active).

For the compound `Cc1cc(O)c(-c2ccc([C@@H](C)CN(C)C)cc2)c2c1[nH]c(=O)c1sccc12`, the Potency is 0.251 µM (active) with CASKI; 0.282 µM (active) with Es-2; 0.447 µM (active) in the test on HeLa; 0.158 µM (active) in the test with Hek293T; 0.282 µM (active) in the test with PA-1; 0.316 µM (active) with Tov-21-G. The Potency was 0.282 µM (active) in the test on Tov112D and 0.0787 µM (active) in test [1] (HiBiT). For the same compound, the activity change, negative = inhibition in [1] (Viability) was -2.3%.

As for `CCCNc1ccc2ncc(-c3ccc4[nH]ncc4c3)n2n1`, the Potency in the test with CASKI is 8.91 µM (active); with HeLa it was 4.47 µM (active); with Hek293T it was 2 µM (active); with PA-1, 2.82 µM (active); in the test on Tov-21-G it was 3.16 µM (active); in the test with Tov112D it was 3.55 µM (active).

Consider `CN(C)C/C=C/C(=O)Nc1cccc(C(=O)Nc2cccc(Nc3ncc(Cl)c(-c4c[nH]c5ccccc45)n3)c2)c1`, for which the Potency in the test with CASKI was 1.58 µM (active); in the test with Es-2, 8.91 µM (active); in the test on HeLa it was 2 µM (active); in the test with PA-1, 2.82 µM (active); in the test on Tov112D it was 1.26 µM (active); in test [1] (HiBiT) it was 1.11 µM (active). For the same compound, in test [1] (Viability), the activity change, negative = inhibition is 0.891%.

Take `CC[C@]1(O)CC2CN(CCc3c([nH]c4ccccc34)[C@@](C(=O)OC)(c3cc4c(cc3OC)N(C)[C@H]3[C@@](O)(C(=O)OC)[C@H](OC(C)=O)[C@]5(CC)C=CCN6CC[C@]43[C@@H]65)C2)C1` (stereo not given in full): the Potency in the test on CASKI is 1.12 µM (active); in the test on Es-2, 0.794 µM (active); in the test with HeLa, 0.708 µM (active); with OV90, 3.16 µM (active); in the test with PA-1 it was 0.282 µM (active); in the test on Tov-21-G it was 0.316 µM (active). Also, the Potency in the test on Tov112D is 0.282 µM (active).

On to `CO[C@H]1/C=C/[C@@](C)(O)/C=C/C(=O)O[C@H](C)[C@@H](C)CC/C=C/1C`, for which the Potency with CASKI is 11.2 µM (active); with SKOV3, 12.6 µM (active); with Tov-21-G, 10 µM (active).

Regarding `C=C1C(OC(C)=O)CCC2(C)CC3(OC)OC(=O)C(C)=C3CC12` (stereo not given), the Potency result with Es-2, with HeLa, in the test with Hek293T, in the test with PA-1, in the test with Tov-21-G and in the test on Tov112D was “inactive” in each case.

Turning to `c1cc(Nc2cc(C3CC3)[nH]n2)nc(Nc2ccc3nc[nH]c3c2)n1`, the Potency was 1.78 µM (active) in the test with CASKI; 12.6 µM (active) in the test on Es-2; 3.98 µM (active) in the test with PA-1; 1.12 µM (active) in the test with Tov112D; 1.4 µM (active) in test [1] (HiBiT). The Potency entry with JEG-3 is “inactive”. Moreover, the activity change, negative = inhibition in test [1] (Viability) is 24.1%.

With `COc1cccc(-c2cc(NCc3ccc4c(c3)OCO4)nc(N)n2)c1`, the Potency in the test on Es-2 was 1.41 µM (active); in the test on HeLa, 1 µM (active); in the test with JEG-3, 1.41 µM (active); in the test with PA-1, 1 µM (active); with Tov-21-G, 1 µM (active); with Tov112D, 0.447 µM (active).

With `CN(C)c1nc(NC2CCC(NC(=O)c3ccc(F)c(F)c3)CC2)nc2ccccc12` (stereo not given), the Potency entry with CASKI is “inactive”. The results for the Potency in the test with Hek293T, with OV90 and with PA-1 were 28.2 µM (active), 11.2 µM (active) and 14.1 µM (active), respectively.

Consider `C[C@@H]1C[C@H]2O[C@@H]2/C=C\C=C\C(=O)Cc2c(Cl)c(O)cc(O)c2C(=O)O1`, for which the activity change, negative = cytotoxicity in the test on CASKI was -0.527% [at 11.6 µM]; in the test with Tov112D, -26.2% [at 11.6 µM].

For the compound `CC(C)(C)Nc1nc2cc(Cl)c(Cl)cc2nc1S(C)(=O)=O`, the Potency in the test on CASKI is 35.5 µM (active); in the test on Hek293T, 28.2 µM (active); in the test with JEG-3, 15.8 µM (active); in the test with SKOV3, 20 µM (active); in the test with Tov-21-G, 28.2 µM (active).

Regarding `Nc1ccc(-c2cccc3c(=O)cc(N4CCOCC4)oc23)cc1`, the Potency in the test with CASKI is 12.6 µM (active); in the test with OV90, 11.2 µM (active). Also, the Potency entry in the test on JEG-3 was “inactive”.

Turning to `O=C(Nc1nc2ccccc2n1CCc1ccccc1)c1ccccc1`, the Potency entry in the test on CASKI and in the test on HeLa was “inactive” in each case. Further, the Potency in the test on PA-1 is 31.6 µM (active).

In the case of `C#CC[C@H](c1nc2cc(Cl)ccc2c(=O)n1Nc1ccccc1)N(CCCN)C(=O)c1cccc(Cl)c1F`, the Potency in the test with Es-2 is 7.94 µM (active); in the test with HeLa, 3.16 µM (active); in the test with Hek293T it was 14.1 µM (active); in the test with Tov112D, 0.355 µM (active). Further, the Potency result with OV90 was “inactive”.

`CS(=O)(=O)N1CCC(NC(=O)c2[nH]ncc2NC(=O)c2c(Cl)cccc2Cl)CC1`: the Potency in the test on CASKI is 7.94 µM (active); in the test on Es-2, 4.47 µM (active); with HeLa it was 10 µM (active); in the test with Hek293T, 5.01 µM (active); in the test with PA-1, 3.98 µM (active); in the test on Tov112D, 8.91 µM (active). Besides, the Potency in test [1] (HiBiT) is 1.98 µM (active). Moreover, in the test with JEG-3, the Potency entry was “inactive”. In addition, in test [1] (Viability), the activity change, negative = inhibition is 12.3%.

Turning to `C=C1C(=O)O[C@@H]2[C@H]1CCC(C)=C1CCC(=O)O[C@]12C`, the Potency entry in the test on CASKI, in the test with HeLa and in the test on Tov112D was “inactive” throughout.

For `COc1cc2ncnc(N3CCC(Oc4cnc5ccccc5n4)C3)c2cc1OC` (stereo not given), the Potency in the test with CASKI is 7.08 µM (active); in the test on Es-2 it was 3.98 µM (active); in the test with HeLa it was 1.78 µM (active); in the test on Hek293T, 3.55 µM (active); with Tov112D it was 1 µM (active).

As for `CCOc1cc2ncc(C#N)c(Nc3ccc(F)c(Cl)c3)c2cc1NC(=O)/C=C/CN(C)C`, in [1] (Viability), the Potency was 17.6 µM (active).

Take `CCN1CCN(Cc2ccc(NC(=O)Nc3ccc(Oc4cc(NC)ncn4)cc3)cc2C(F)(F)F)CC1`: in [1] (Viability), the activity change, negative = inhibition is -17.1%.

As to `CCS(=O)(=O)N1CCN(c2ccc(Nc3ncc(C(N)=O)c(NC4CC4)n3)cc2)CC1`, the activity change, negative = inhibition in test [1] (Viability) was 5.56%.
